Assay outcomes from PubChem.
FBPA coupling cs – counter-screen for Giardia aldolase inhibitors: coupling enzyme system. coupling enzyme system counterscreen, AmpLite Red fluorescence. activity change, negative = inhibition, % at 58.2 µM, hits read low. hit rate 0.67% among 290,000. AID 2472; in the data active means activity change below about -30%
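Activity here indicates interference with the coupling reaction, not aldolase inhibition. Compounds at 57.5 uM final met coupling enzymes for 10 min at RT; substrate and AmpLite Red detection followed, with a 525/598 nm fluorescence read after 20 min.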
RORg inh – ROR gamma (mouse) transcription inhibition; P51450; Drosophila S2 Gal4-RORgamma UAS-luciferase reporter, 20 h; Potency, µM (top dose mostly 53.6 µM), inactives show at the top dose activity change, negative = inhibition, hits mostly inhibitors; hit rate 5.4% among 310,000; AID 2551; further: potency means the concentration at half of the fitted maximal effect; nearly all actives have a fitted effect of over 60% in size
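Schneider cells (Drosophila), stable Gal4 DBD–ROR gamma + UAS-luc; 1 hr cmpd preincubation; Cu2+ induction 700 uM final; 20 hr ambient; luminescence.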
rTrxR1 inhibitor – rat TrxR1 inhibition; O89049; recombinant rTrxR1, NADPH fluorescence consumption, selenite substrate; Potency, µM (top dose mostly 114 µM), without a hit: top-dose activity change, negative = inhibition, usual class: inhibitors; hit rate 1% among 390,000; AID 588453; further: potency means the concentration at half of the fitted maximal effect; nearly all actives have a fitted effect of over 65% in size
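Rat TrxR1 (90 nM in the dispensed reagent) was pre-reduced with 400 uM NADPH for 5 min at room temperature, then incubated with compound for 15 min. After 400 uM selenite was added, NADPH fluorescence (Ex 340/Em 450 nm) was followed for 8 min.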
Gal4-VP16 FLuc – counter-screen for ROR gamma inhibitors: Gal4-VP16 reporter; hit rate 3.5% among 310,000; Potency, µM (titrated, usually from 53.6 µM), for the others: at the highest dose activity, negative = inhibition, usual class: inhibitors; Drosophila S2 Gal4-VP16 UAS-luciferase, luminescence, 20 h;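 further: Gal4-VP16 expression switched on by copper sulfate through the metallothionein promoter; potency means the concentration at half of the fitted maximal effect; nearly all actives have a fitted effect of over 50% in size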
TrxR1 substrate – substrates of rat thioredoxin reductase 1; purified TrxR1 substrate turnover, NADPH consumption readout; AID 588456; Potency, µM (top dose mostly 114 µM), for the others: top-dose activity change, negative = substrate turnover; hit rate 0.01% among 390,000; O89049; further: potency means the concentration at half of the fitted maximal effect; nearly all actives have a fitted effect of over 50% in size
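Rat TrxR1, dispensed at 90 nM, was prereduced with 400 uM NADPH (final) for 5 min at ~22 deg C, then incubated with compound 15 min before 400 uM selenite. A first-read NADPH fluorescence drop versus no-compound background flagged substrates.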
GALK inhibitor – blocks human galactokinase activity; hit rate 0.007% among 270,000; Potency, µM (highest dose often 57.5 µM), inactives show at the top dose activity change, negative = inhibition, usual class: inhibitors; Purified GALK, Kinase-Glo residual ATP luminescence; further: potency means the concentration at half of the fitted maximal effect
Target sequence (P51570 whole entry, looked up): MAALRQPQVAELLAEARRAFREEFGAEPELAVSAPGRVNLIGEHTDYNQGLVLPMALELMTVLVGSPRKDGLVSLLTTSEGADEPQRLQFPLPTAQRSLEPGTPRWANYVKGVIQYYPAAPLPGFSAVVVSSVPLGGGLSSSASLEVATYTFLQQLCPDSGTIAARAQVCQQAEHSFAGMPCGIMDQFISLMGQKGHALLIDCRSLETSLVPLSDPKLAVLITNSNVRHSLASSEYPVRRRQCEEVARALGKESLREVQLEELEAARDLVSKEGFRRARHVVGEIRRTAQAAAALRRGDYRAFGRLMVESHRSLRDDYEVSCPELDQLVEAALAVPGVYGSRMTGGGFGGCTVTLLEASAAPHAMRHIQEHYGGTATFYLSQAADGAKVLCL
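Luminescence from leftover ATP (Ultra-Glo luciferase/luciferin) served as read-out after a 1 h room-temperature reaction of 5 nM GALK with 35 uM ATP and 100 uM galactose.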
* marks the source's active call; other numbers are inactive results; ? = inconclusive; nt = no result shown; ! = not confirmed by another sample; [ ] = dose if it differs, or a comment. Most compounds without a hit are left out; they make up all but 5.9% or so of the library. Unless noted, the call rests on the fitted dose curve; in most records, active means well fitted curve in the direction sought with a large enough effect; inconclusive means small, poorly fitted or top-dose-only effect, or another doubt; inactive means no such curve, though single readings can be large; an effect the other way counts as inactive or inconclusive. On the % scale 0 is the no-effect control and ±100 the full control effect.

SMILES	FBPA coupling cs	RORg inh	rTrxR1 inhibitor	Gal4-VP16 FLuc	TrxR1 substrate	GALK inhibitor
CNc1ccc2oc(C[C@H]3O[C@@]4(CC[C@H]3C)O[C@H]([C@H](C)C(=O)c3ccc[nH]3)[C@H](C)C[C@H]4C)nc2c1C(=O)O	-30	-9%	18%[57.1 µM]	1.3µM*	73%[57.1 µM]	4%
C/C(=N\N1CCCCC1c1cccnc1)c1c(O)n(C2CCCCC2)c(=S)[nH]c1=O (configuration not stated)	0	3.2µM*	-25%	4µM*	-9%	1%
N=C1c2ccccc2CN1NC(=O)C1CC1	-1	-11%	-18%	-6%	-13%	2%
C=CCN	4	-16%	nt	4%	nt	nt
Cc1nn(CCc2n[nH]c(=S)n2-c2cccc(Cl)c2)c(C)c1[N+](=O)[O-]	1	?	?	-22%	-4%	-3%
CC(=NCCO)c1c(O)n(C2CCCCC2)c(=O)[nH]c1=O	-4	18%	-9%	-17%	-3%	-2%
COc1cccc(OC)c1CN1CCCC(C(=O)c2cccc(Cl)c2)C1 (configuration not stated)	1	-11%	22%	11%	-1%	0%
CC1=CC(c2ccccc2)NC(=S)N1 (configuration not stated)	-2	11µM*	-18%	?	-11%	1%
Cn1c(=O)n(C)c2cc(CNCCc3ccc(F)cc3)ccc21	nt	nt	33%	nt	1%	nt
Cc1cc(O)c2c3c(c(=O)oc2c1)CCC(C)C3 (configuration not stated)	4	?	-12%	20µM*	-15%	-6%
CCN1C(=O)/C(=C\c2ccc([N+](=O)[O-])s2)C(=O)NC1=S	-40*	-13%	nt	-18%	nt	-1%
CCN(CC)P(=O)(Oc1ccccc1)Oc1ccccc1	8	26%	11%	-8%	-9%	-1%
CC(=O)OC1CC(OC2C(O)CC(OC3C(O)CC(OC4CCC5(C)C(CCC6C5CC(O)C5(C)C(C7=CC(=O)OC7)CCC65O)C4)OC3C)OC2C)OC(C)C1OC1OC(CO)C(O)C(O)C1O (configuration not stated)	0	-18%	25%	?	4%	nt
COc1ccc(/C=C2\C(=O)NC(=S)N(C)C2=O)cc1C	-1	-13%	?	2%	-3%[57.1 µM]	2%
COc1ccc2c(c[n+](C)c3c4cc5c(cc4ccc23)OCO5)c1OC	-39*!	7.1µM*	?	8.9µM*!	?	nt
O=c1[nH]c(O)c(/C=C2/C=CC(c3cc(Cl)ccc3Cl)=N2)c(=O)[nH]1	-2	13%	2%	3%	0%	-24%
C=CCCC1(CC)C(=O)NC(=S)NC1=O	nt	nt	4%[11.4 µM]	nt	-7%[57.1 µM]	nt
CCn1ccnc1CN1CCCC(C(=O)c2cccc(C(F)(F)F)c2)C1 (configuration not stated)	1	2µM*	15%	10µM*	-2%	-1%
O=C(c1ccco1)N1CCC2(CC1)CN(Cc1ccncc1)C2	1	?	nt	-12%	nt	nt
Brc1ccc2[nH]cc(C=NN3CCCCCC3)c2c1	nt	nt	6%[11.4 µM]	nt	8%[57.1 µM]	nt
c1ccc2c(c1)OCC(C1=NCCN1)O2 (configuration not stated)	2	16µM*!	?	-1%	11%[57.1 µM]	7%
CSc1ncc(/C=C2/C(=O)NC(=O)N(C)C2=O)cn1	-3	-7%	14µM*	-6%	0%	0%
CC1(C)C[C@H]2C=C(C=O)[C@]3(C=O)C[C@]3(C)[C@H]2C1	0	1.4µM*	-22%	1.1µM*	0%	nt
O=C(Cn1cc(C=C2C(=O)NC(=O)NC2=O)c2ccccc21)NCC1CCCO1 (configuration not stated)	0	3%	16%[0.0914 µM]	3%	-6%	16%
O=C(N/N=C/c1ccc(C(F)(F)F)cc1)c1ccncc1	2	?	9%[57.1 µM]	-6%	-9%	-1%
SMILES	FBPA coupling cs	RORg inh	rTrxR1 inhibitor	Gal4-VP16 FLuc	TrxR1 substrate	GALK inhibitor
O=C1Nc2cc(C(=O)N3CCC4(CC3)OCCO4)ccc2NC1CSCc1cccc(F)c1 (configuration not stated)	nt	-4%	nt	-6%	nt	-1%
Cc1ccc(N2C(=O)NC(=O)/C(=C/c3ccc(OC(=O)c4cccs4)cc3)C2=O)cc1	5	3%	32µM*	-8%	-2%	0%
CC(C)[C@]12O[C@H]1[C@@H]1O[C@]13[C@]1(O[C@H]1C[C@H]1C4=C(CC[C@@]13C)C(=O)OC4)[C@@H]2O	1	0.32µM*	nt	0.4µM*	nt	0%
Cn1c(O)c(C(=N)COc2cccc(Cl)c2)c(=O)n(C)c1=O	6	2%	9%	3%	4%	-1%
CN1CCN(c2ccc(N)cc2Cl)CC1	-32*	-29%	0%[57.1 µM]	-5%	-6%[57.1 µM]	1%
COc1ccc(-n2nc(C(=O)NCC(=O)N3CCC4(CC3)OCCO4)c3ccccc3c2=O)cc1OC	2	16µM*	-3%	?	-5%	0%
CCOP(=O)(OCC)c1cccc(P(=O)(c2ccccc2)c2ccccc2)c1O	-6	?	-5%	3%	3%	nt
CC(=O)O[C@H]1C[C@H](O[C@H]2[C@@H](O)CC(O[C@H]3[C@@H](O)C[C@H](O[C@H]4CC[C@@]5(C)[C@H](CC[C@@H]6[C@@H]5CC[C@]5(C)[C@@H](C7=CC(=O)OC7)CC[C@]65O)C4)O[C@@H]3C)O[C@@H]2C)O[C@H](C)[C@H]1O[C@@H]1O[C@H](CO)[C@@H](O)[C@H](O)[C@H]1O (some centres not stated)	nt	?	nt	5%	nt	nt
CNC(=O)COC(=O)c1ccc(-c2nc3ccccc3s2)s1	1	0.5µM*	-6%	0.32µM*	38%	5%
CN(C)S(=O)(=O)c1ccc(C(=O)NNc2nc(-c3ccccc3)c3cc(Br)ccc3n2)cc1	-2	7.1µM*	7%	?	-2%	2%
O=[N+]([O-])/C=C/c1ccc2c(c1)OCO2	nt	nt	10µM*	nt	12%[57.1 µM]	nt
O=C(N/N=C/c1c(O)n(C2CC2)c(=S)[nH]c1=O)c1ccccc1O	5	5.6µM*	-19%[57.1 µM]	7.1µM*	1%[57.1 µM]	-2%
O=C1c2cccc3cccc(c23)C(=O)N1CCN1CCN(C(=S)Nc2ccccc2)CC1	0	14µM*	-3%	?	-6%	0%
O=C(O)CC1OCC=C2CN3CCC45C6=CC(=O)C(=O)C([N+](=O)[O-])=C6NC4C1C2CC35 (configuration not stated)	-92*	?	16µM*	?	16µM*	10µM*
CC1CC(C)(O)CC(C(O)CC2CC(=O)NC(=O)C2)C1=O (configuration not stated)	nt	nt	3%[11.4 µM]	nt	6%[11.4 µM]	nt
CCOc1cc(/C=C2\C(=O)NC(=O)N(CCc3ccc(F)cc3)C2=O)ccc1O	2	21%	11µM*	4%	-5%	-1%
C/C(=N\NC(=O)c1ccncc1)c1c(O)n(Cc2ccccc2)c(=O)[nH]c1=O	-4	14%	2%	?	-13%	5%
Nc1cncc(C(=O)O)c1	-31*!	0%	-10%	-1%	16%	2%
OC(CCNCCc1c[nH]c2ccccc12)C(F)(F)F (configuration not stated)	-2	-7%	18%[57.1 µM]	8%	8%[57.1 µM]	-2%
CC(C)CNC(=O)c1c(N)n(Cc2ccc3c(c2)OCO3)c2nc3ccccc3nc12	-51*	?	15%	7.1µM*	66%	1%
O=C1C2C3CCC(O3)C2C(=O)N1CCO (configuration not stated)	1	20%	6%	-7%	-5%	4%
